Source: PubChem BioAssay
Values joined by “and” are separate entries in the source; they are usually repeats but may differ in a detail not shown here. Equal entries are not always repeated. Some structures have more than one record in an assay (separate samples or runs), and their calls can disagree. Active and inactive are the calls of the source.

Key:
[1] = growth inhibition, single agents and combos, LFS_MB_1R, cell-based, cisplatin or BGB combos, synergistic combos for chromothripsis tumors (AID 1671452); conditions: LFS_MB_1R medulloblastoma cells, stronger effect = higher value;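 further: cells exposed for 96 hours before readout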
[2] = growth inhibition, single agents and combos, CRL2098, cell-based, BGB or cisplatin IC20 combos, synergistic combos for chromothripsis tumors (AID 1671454); conditions: CRL2098 osteosarcoma cells, drug combinations, stronger effect = higher value;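 further: cells exposed for 96 h before readout; 0% = vehicle DMSO and 100% = killing by high DMSO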
[3] = growth inhibition, single agents and combos, HD-MB03, cell-based, BGB or cisplatin IC20 combos, synergistic combos for chromothripsis tumors (AID 1671455; in the data active means inhibition above about 83%;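 further: 0% = vehicle DMSO and 100% = high DMSO as cytotoxic control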); conditions: HD-MB03 medulloblastoma cells, stronger effect = higher value
[4] = growth inhibition, single agents and combos, UWB1.289, cell-based, BGB or cisplatin combos, synergistic combos for chromothripsis tumors (AID 1671456); conditions: UWB1.289 ovarian carcinoma cells, stronger effect = higher value;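 further: cells exposed to compound for four days; 0% = vehicle DMSO and 100% = killing by high DMSO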
[5] = growth inhibition, single agents and combos, LFS_MB_2R, cell-based, cisplatin combos, synergistic combos for chromothripsis tumors (AID 1671457); conditions: LFS_MB_2R medulloblastoma cells, stronger effect = higher value;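 further: cells exposed to compound for four days before readout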
[6] = UWB1.289_BRCA1 ovarian cancer growth, cell-based, BGB or cisplatin combinations (AID 1671459); conditions: UWB1.289 BRCA1 ovarian carcinoma, drug combinations, stronger effect = higher value
[7] = drug combination toxicity in non-malignant astrocytes – cell-based, BGB or cisplatin IC20 combos, cytotoxicity control for chromothriptic childhood tumor combination screen (AID 1671460); conditions: Human astrocytes, viability inhibition, drug combinations, at 0.5 µM, stronger effect = higher value;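 further: cells exposed to compounds for 96 hours before viability readout; 0% = vehicle and 100% = killing control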
[8] = CRL1545 cell growth, single agent and combined, cisplatin and BGB IC20 combos (AID 1671464); conditions: CRL1545 osteosarcoma cells, stronger effect = higher value;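 further: cells exposed to compound for 96 hours before readout; 0% = vehicle DMSO and 100% = high DMSO killing control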
[9] = compounds altering circadian rhythm period length – cell-based, LOPAC library, luminescence reporter (AID 2774; call rule not given here;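 further: values are relative to mean of DMSO wells on each plate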); conditions: circadian reporter cells, at 7 µM, actives lie on both sides
[10] = compounds altering viability of human ES cells (AID 493140; call rule not given here;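 further: cells exposed to compounds for four days before counting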); conditions: human embryonic stem cell survival screen; stronger effect = higher value
[11] = P. berghei load reduction in hepatocytes – cell-based, HepG2, luciferase luminescence, HepG2 viability, primary screen (AID 624349; in the data active means parasite load remaining mostly below about 12%, no sharp cut-off; inactive means mostly above about 10%;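 further: 100% = mean of DMSO negative control wells on the same plate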); conditions: P. berghei liver stage in HepG2, luciferase luminescence, concentration not given here; parasite load remaining: stronger effect = lower value; viability: measured here: HepG2 viability without parasites
[12] = test system: Hepatitis C virus NS3 helicase; experiment: blockers of NS3h binding to ssDNA – biochemical, fluorescence polarization, LOPAC1280 library, primary screen (AID 687035; in the data active means inhibition above about 37%); conditions: Purified HCV NS3 helicase, Cy5-dT15 ssDNA binding fluorescence polarization; stronger effect = higher value; concentration not given here
[13] = compounds altering Cy5-DNA-NS3h complex signal – biochemical, LOPAC1280, artefact control for HCV NS3 helicase inhibitor project (AID 687037; call rule not given here); conditions: Cy5-DNA-NS3h complex fluorescence interference counterscreen
[14] = blockers of cellular phospholipid synthesis – cell-based, LOPAC library, screen 4, primary screen (AID 1347384; call rule not given here); conditions: animal cells, phospholipid biosynthesis inhibition screen; at 10 µM
[15] = target: NAD(+) hydrolase SARM1 (Homo sapiens) (UniProt Q6SZW1); experiment: blocking NAD cleavage by SARM1 SAM-TIR – cell lysate, NAD-Glo luminescence (AID 1508614;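 active means compound whose remaining NAD level is above about 45 nM, limit read from the data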); conditions: SAM-TIR HEK293T lysate NADase, at 1 µM, stronger effect = higher value
[16] = target: Mitogen-activated protein kinase 7 (Homo sapiens) (UniProt Q13164); experiment: Gal4-ERK5 driven luciferase induction – cell-based, HTS, primary screen (AID 1508626;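 active means luciferase signal above three times the same-plate solvent-only control wells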;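 further: luciferase driven by Gal4-ERK5 fusion binding five Gal4 sites before minimal TATA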); conditions: HeLa Gal4-ERK5 transactivation, 18 h, at 5 µM, stronger effect = higher value
[17] = galactose survival enhancers in mitochondrial complex I cybrids – cell-based, galactose medium, ATP luminescence, primary screen (AID 1645843;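 active means z-score of at least 1.8 in each of two replicates, scored against plate mean and spread of sample wells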;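 further: positive z means more ATP and so rescue of galactose-driven cybrid death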); conditions: complex I mutant cybrid cells, 72 h, stronger effect = higher value
[18] = chitosan synthesis blockers in C. neoformans – flow cytometry, Cibacron Brilliant Red staining (AID 1347148; call rule not given here;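 further: compound exposure lasted three days at 37 degrees C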); conditions: Cryptococcus neoformans chitosan, stronger effect = lower value; at 10 µM unless noted
[19] = liver-stage malaria parasite load reduction – cell-based, known kinase inhibitor set, luminescence, hepatoma host viability (AID 624392; call rule not given here;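 further: infected cells incubated roughly two days before readout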); conditions: Plasmodium liver stage in hepatoma cells, luciferase luminescence, concentration not given here; liver cell % of control: measured here: host liver cell viability; parasite % of control: stronger effect = lower value
[20] = target: Tyrosine-protein kinase ABL1 (Homo sapiens) (UniProt P00519); experiment: PubChem AID 493040; conditions: kinase panel binding, pKi
[21] = measured here: combination with BGB IC40, at 0.05 µM
[22] = measured here: combination with cisplatin, at 0.5 µM
[23] = measured here: combination with cisplatin, at 5 µM
[24] = measured here: combination with BGB at IC20, at 0.5 µM
[25] = measured here: combination with cisplatin at IC20, at 0.5 µM
[26] = measured here: combo with BGB at IC20, at 0.5 µM
[27] = measured here: combo with cisplatin at IC20, at 0.5 µM
[28] = measured here: inhibition with BGB combination, at 0.05 µM
[29] = measured here: inhibition with cisplatin combination, at 0.05 µM
[30] = BGB combination, concentration series, at 5 µM
[31] = cisplatin combination, concentration series, at 5 µM
[32] = measured here: combo with BGB IC20
[33] = measured here: combo with cisplatin IC20
[34] = measured here: with BGB IC20 combination, at 0.5 µM
[35] = measured here: with cisplatin IC20 combination, at 0.5 µM

Sequence of Mitogen-activated protein kinase 7 (Homo sapiens) (Q13164 whole entry, looked up, the tested form may be a part): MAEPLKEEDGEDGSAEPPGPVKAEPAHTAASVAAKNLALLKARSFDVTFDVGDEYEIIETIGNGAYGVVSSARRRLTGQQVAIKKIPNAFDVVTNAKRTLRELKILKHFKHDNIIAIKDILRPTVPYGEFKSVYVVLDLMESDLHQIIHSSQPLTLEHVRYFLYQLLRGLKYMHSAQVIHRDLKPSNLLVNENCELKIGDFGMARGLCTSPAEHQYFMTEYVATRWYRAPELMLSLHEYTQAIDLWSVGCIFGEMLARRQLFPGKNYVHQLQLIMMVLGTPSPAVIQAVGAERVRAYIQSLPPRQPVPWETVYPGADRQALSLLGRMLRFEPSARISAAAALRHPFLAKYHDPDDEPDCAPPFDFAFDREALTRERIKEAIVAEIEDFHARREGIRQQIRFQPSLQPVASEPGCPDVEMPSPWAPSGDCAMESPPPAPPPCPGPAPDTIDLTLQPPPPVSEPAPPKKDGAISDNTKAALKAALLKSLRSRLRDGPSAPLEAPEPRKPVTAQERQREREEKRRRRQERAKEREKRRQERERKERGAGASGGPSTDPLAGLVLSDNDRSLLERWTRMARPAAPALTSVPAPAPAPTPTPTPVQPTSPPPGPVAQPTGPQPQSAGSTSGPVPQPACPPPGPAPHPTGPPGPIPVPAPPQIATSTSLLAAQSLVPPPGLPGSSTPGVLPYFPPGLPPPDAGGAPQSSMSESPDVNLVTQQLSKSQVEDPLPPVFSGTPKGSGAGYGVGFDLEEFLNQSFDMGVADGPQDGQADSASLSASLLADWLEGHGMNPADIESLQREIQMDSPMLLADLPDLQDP
Sequence of Tyrosine-protein kinase ABL1 (Homo sapiens) (P00519 whole entry, looked up): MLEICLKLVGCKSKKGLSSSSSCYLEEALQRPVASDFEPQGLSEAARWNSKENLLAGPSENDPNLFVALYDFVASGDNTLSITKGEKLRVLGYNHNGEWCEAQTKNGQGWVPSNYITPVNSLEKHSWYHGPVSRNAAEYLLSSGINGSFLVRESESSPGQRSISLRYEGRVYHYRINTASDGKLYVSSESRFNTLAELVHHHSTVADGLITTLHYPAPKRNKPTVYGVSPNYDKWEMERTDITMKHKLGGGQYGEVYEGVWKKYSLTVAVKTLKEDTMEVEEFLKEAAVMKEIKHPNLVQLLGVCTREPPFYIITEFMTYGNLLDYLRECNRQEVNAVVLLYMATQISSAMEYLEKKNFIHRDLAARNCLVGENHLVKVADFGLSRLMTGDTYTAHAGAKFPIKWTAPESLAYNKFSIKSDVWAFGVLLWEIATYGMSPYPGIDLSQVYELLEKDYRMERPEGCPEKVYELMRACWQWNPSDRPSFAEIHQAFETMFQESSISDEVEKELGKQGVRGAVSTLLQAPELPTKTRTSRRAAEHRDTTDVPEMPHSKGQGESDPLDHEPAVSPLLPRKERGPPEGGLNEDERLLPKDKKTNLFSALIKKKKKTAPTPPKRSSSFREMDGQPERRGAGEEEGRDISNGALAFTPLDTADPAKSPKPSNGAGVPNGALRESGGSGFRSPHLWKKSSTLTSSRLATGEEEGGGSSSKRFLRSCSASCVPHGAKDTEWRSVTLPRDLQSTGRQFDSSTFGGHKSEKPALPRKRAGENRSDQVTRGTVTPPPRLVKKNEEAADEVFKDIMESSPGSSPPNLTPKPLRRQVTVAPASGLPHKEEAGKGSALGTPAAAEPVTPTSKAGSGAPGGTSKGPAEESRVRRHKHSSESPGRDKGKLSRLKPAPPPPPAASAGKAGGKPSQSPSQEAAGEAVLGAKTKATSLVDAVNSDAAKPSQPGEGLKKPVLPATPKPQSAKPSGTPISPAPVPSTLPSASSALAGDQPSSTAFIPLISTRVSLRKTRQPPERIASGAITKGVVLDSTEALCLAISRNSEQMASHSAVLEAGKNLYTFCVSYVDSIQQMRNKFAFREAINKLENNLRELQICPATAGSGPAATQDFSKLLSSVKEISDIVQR
Sequence of NAD(+) hydrolase SARM1 (Homo sapiens) (Q6SZW1 whole entry, looked up, the tested form may be a part): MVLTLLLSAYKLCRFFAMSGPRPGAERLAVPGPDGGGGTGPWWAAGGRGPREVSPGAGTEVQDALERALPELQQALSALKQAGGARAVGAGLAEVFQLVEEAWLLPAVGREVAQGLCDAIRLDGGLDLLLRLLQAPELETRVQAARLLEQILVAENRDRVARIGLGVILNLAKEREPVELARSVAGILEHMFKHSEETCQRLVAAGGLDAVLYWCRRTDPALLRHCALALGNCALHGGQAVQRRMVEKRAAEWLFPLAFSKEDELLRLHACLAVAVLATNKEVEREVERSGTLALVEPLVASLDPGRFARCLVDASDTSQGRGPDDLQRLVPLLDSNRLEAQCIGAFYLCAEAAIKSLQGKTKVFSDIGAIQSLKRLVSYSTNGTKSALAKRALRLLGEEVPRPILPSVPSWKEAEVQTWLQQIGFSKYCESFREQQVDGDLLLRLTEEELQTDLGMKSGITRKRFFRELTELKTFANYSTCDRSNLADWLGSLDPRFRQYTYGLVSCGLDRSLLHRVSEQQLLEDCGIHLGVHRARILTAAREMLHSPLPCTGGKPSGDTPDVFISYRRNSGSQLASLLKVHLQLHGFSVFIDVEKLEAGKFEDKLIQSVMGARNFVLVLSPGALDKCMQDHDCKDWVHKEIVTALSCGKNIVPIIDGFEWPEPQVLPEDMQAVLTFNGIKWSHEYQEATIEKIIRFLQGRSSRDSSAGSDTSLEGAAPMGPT

Structure (SMILES): C#Cc1cccc(Nc2ncnc3cc(OC)c(OCCCCCCC(=O)NO)cc23)c1
- inhibition ([1]; at 0.5 µM): 72.7% (inactive) and 57.9% (inactive)
- inhibition [1, 21]: -16.6% and -26.1%
- inhibition [1, 22]: 88.8% and 73.7%
- inhibition [1, 23]: 101% and 99%
- inhibition ([2]; at 0.5 µM): -70.6% (inactive) and -57.7% (inactive)
- inhibition [2, 24]: -40.2% and -108%
- inhibition [2, 25]: -130% and -17.7%
- inhibition ([3]; at 0.5 µM): 45.5% (inactive) and 17.9% (inactive)
- inhibition [3, 26]: 34.3% and 16.8%
- inhibition [3, 27]: 84.2% and 39.1%
- inhibition ([4]; at 0.5 µM): 58.9% (inactive) and 21.7% (inactive)
- inhibition [4, 28]: -23% and -18.1%
- inhibition [4, 29]: 7.84% and -0.343%
- inhibition ([5]; at 0.5 µM): 80.6% (active) and 5.75% (inactive)
- inhibition [5, 22]: 96% and 17.9%
- inhibition [5, 23]: 99.8% and 105%
- inhibition [6, 30]: 108% and 106%
- inhibition ([6]; at 0.5 µM): 64.7% (inactive) and 19.7% (inactive)
- inhibition [6, 31]: 128% and 122%
- inhibition [7]: 63.5% (inactive) and 39.1% (inactive)
- inhibition [7, 32]: 58% and 34.9%
- inhibition [7, 33]: 64.7% and 42.3%
- inhibition ([8]; at 0.5 µM): 34.3% (inactive) and 15.2% (inactive)
- inhibition [8, 34]: 17.9% and 26.4%
- inhibition [8, 35]: 41.6% and 7.54%
- inhibition ([8]; single agent, at 0.05 µM): -39.2% and -32.8%
- inhibition ([8]; single agent, at 5 µM): 97.8% and 92.8%

Structure (SMILES): CC(=O)O[C@H]1C[C@@H]2CC[C@@H]3[C@H](CC[C@@]4(C)[C@H]3C[C@H]([N+]3(C)CCCCC3)[C@@H]4OC(C)=O)[C@@]2(C)C[C@@H]1[N+]1(C)CCCCC1
- period change [9]: -0.015 h (inactive)
- survival [10]: 6.75 (inactive)
- parasite load remaining [11]: 119% (inactive) and 39.7% (inactive)
- viability [11]: 75.7% and 111%
- inhibition [12]: 1% (inactive)
- fluorescence ratio (interference) [13]: 1 (inactive)
- outcome [14]: inactive
- remaining NAD [15]: 10 nM (inactive)
- luciferase signal [16]: 40 AU (inactive)
- z-score [17]: 0.28 (inactive) and 0.73 (inactive)

Structure (SMILES): CCCNC(=O)[C@H]1O[C@@H]1C(=O)N[C@H](C(=O)N1CCC[C@H]1C(=O)OC)C(C)CC (stereo partly drawn)
- fold fluorescence [18]: 3.89 [at 125.8 µM] (inactive)

Structure (SMILES): O=C(/C=C/c1cccc(S(=O)(=O)Nc2ccccc2)c1)NO
- inhibition ([1]; at 0.5 µM): 31.6% (inactive)
- inhibition [1, 21]: -40%
- inhibition [1, 22]: 39.8%
- inhibition [1, 23]: 99.9%
- inhibition ([2]; at 0.5 µM): -17% (inactive)
- inhibition [2, 24]: -63.8%
- inhibition [2, 25]: 6.33%
- inhibition ([3]; at 0.5 µM): 86.6% (active)
- inhibition [3, 26]: 88.4%
- inhibition [3, 27]: 99%
- inhibition ([4]; at 0.5 µM): 41% (inactive)
- inhibition [4, 28]: -3.28%
- inhibition [4, 29]: 9.18%
- inhibition ([5]; at 0.5 µM): 37.4% (inactive)
- inhibition [5, 22]: 58.7%
- inhibition [5, 23]: 105%
- inhibition [6, 30]: 99.6%
- inhibition ([6]; at 0.5 µM): 41.8% (inactive)
- inhibition [6, 31]: 120%
- inhibition [7]: 31.9% (inactive)
- inhibition [7, 32]: 38.1%
- inhibition [7, 33]: 9.25%
- inhibition ([8]; at 0.5 µM): 90.5% (active)
- inhibition [8, 34]: 88.7%
- inhibition [8, 35]: 91.2%
- inhibition ([8]; single agent, at 0.05 µM): -2.13%
- inhibition ([8]; single agent, at 5 µM): 85.5%

Structure (SMILES): Nc1ccc(C(=O)Nc2cccc(-c3nc(N4CCOCC4)c4oc5ncccc5c4n3)c2)cn1
- parasite load remaining [11]: 28.3% (inactive)
- viability [11]: 70.4%
- liver cell % of control [19]: 80.6% and 78.7% and 90.7%
- parasite % of control [19]: 109% (inactive) and 149% (inactive) and 242% (inactive)

Structure (SMILES): O=C1c2ccccc2-[n+]2ccc3c([nH]c4ccccc43)c21
- parasite load remaining [11]: 1.89% (inactive)
- viability [11]: 32.8%

Structure (SMILES): Oc1cccc(-c2nc(N3CCOCC3)c3oc4ncccc4c3n2)c1
- parasite load remaining [11]: 45.4% (inactive)
- viability [11]: 89.8%
- liver cell % of control [19]: 88.7% and 86.7% and 100%
- parasite % of control [19]: 326% (inactive) and 309% (inactive) and 81.9% (inactive)
- outcome [20]: inactive

Structure (SMILES): CCCCc1nc2cc(/C=C/C(=O)NO)ccc2n1CCN(CC)CC
- inhibition ([1]; at 0.5 µM): 31% (inactive)
- inhibition [1, 21]: -30.9%
- inhibition [1, 22]: 45.7%
- inhibition [1, 23]: 97.5%
- inhibition ([2]; at 0.5 µM): -2.27% (inactive)
- inhibition [2, 24]: -16.1%
- inhibition [2, 25]: 1.66%
- inhibition ([3]; at 0.5 µM): 93.3% (active)
- inhibition [3, 26]: 95.7%
- inhibition [3, 27]: 99.3%
- inhibition ([4]; at 0.5 µM): 46.9% (inactive)
- inhibition [4, 28]: 11.6%
- inhibition [4, 29]: 0.198%
- inhibition ([5]; at 0.5 µM): 26.1% (inactive)
- inhibition [5, 22]: 56.5%
- inhibition [5, 23]: 98.1%
- inhibition [6, 30]: 115%
- inhibition ([6]; at 0.5 µM): 51.5% (inactive)
- inhibition [6, 31]: 127%
- inhibition [7]: 41.3% (inactive)
- inhibition [7, 32]: 44.4%
- inhibition [7, 33]: 26%
- inhibition ([8]; at 0.5 µM): 81.5% (active)
- inhibition [8, 34]: 67.7%
- inhibition [8, 35]: 88.2%
- inhibition ([8]; single agent, at 0.05 µM): -14.8%
- inhibition ([8]; single agent, at 5 µM): 93.1%
